Each structure is given as a SMILES string. Activity calls are given as the source filed them.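 Rule for the calls, unless noted: active = visual image review flags a hit and inhibition of aggregation exceeds 20%; inconclusive = visual hit but inhibition at or below 20%; inactive = no hit on visual image review.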

Broadly, the inhibition is the relative decrease from the control value, in per cent.

The first assay can be described thus: inhibitors of TNFa-induced NFkB p65 translocation, primary screen, imaging, HUVEC, MLSMR starter and 10KST1 sets (AID 438;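 active = inhibition above 20% together with a positive visual image hit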;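 note: compound added about 3h40 before a 20 min TNFalpha stimulation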;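 for inhibition: signal is the nuclear over cytoplasmic p65 intensity ratio per well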). The conditions noted are these: HUVEC TNFa-induced p65 nuclear translocation; cell count: measured here: nuclei count (cytotoxicity indicator), at 2.08 µM; inhibition: at 2 µM, stronger effect = higher value, 0% TNFa-plus-vehicle, 100% no-TNFa wells.
Take `Cc1onc(-c2c(Cl)cccc2Cl)c1C(=O)N1CCc2ccccc21`: the cell count stood at 696 and the inhibition is -5.8% (inactive).
Consider `CN1CCN(C2=C(Cl)C(=O)N(c3cccc(Cl)c3)C2=O)CC1`, for which the cell count is 396 and the inhibition was 5.9% (inactive).
As for `COc1ccc(CCNC(=O)c2ccncc2)cc1OC`, the cell count came out at 162 and the inhibition was -18.8% (inactive).
Consider `O=c1c2cc(Cl)ccc2[nH]c(=S)n1Cc1ccco1`, for which the cell count is 439 and the inhibition is 5.3% (inactive).
For `Nc1nc(SCc2nc3scc(-c4cccs4)c3c(=O)[nH]2)n[nH]1` the same measures were 473 and 3.8% (inactive).
The corresponding values for `Cn1c(=O)c2c([nH]c(=O)n2C)n(C)c1=O` are 364 and 1.7% (inactive).
With `COc1ccccc1CN1CC(C(=O)NCc2cccnc2)CC1=O` (stereo not given), the inhibition was -8% (inactive) and the cell count was determined as 536.
With `COc1ccc(-n2nnnc2SCC(=O)c2ccc(O)c(O)c2)cc1`, the cell count is 344 and the inhibition was -6.5% (inactive).
For `Cc1ccc2c(c1)N(CC(=O)Nc1ccc3c(c1)OCCO3)C(=O)CO2`, the cell count is 362 and the inhibition was -4.9% (inactive).
In the case of `Cc1nc2ccc(N3C(=O)CCC3=O)cc2[nH]1`, the cell count was 282 and the inhibition is -8% (inactive).
Take `CCOC(=O)c1oc2ccccc2c1NC(=O)c1cccc(OC)c1OC`: the inhibition is -14.1% (inactive) and the cell count was 553.
With `CCC(C)NC(=O)c1ccccc1NC(=O)C(C)N(c1ccccc1)S(C)(=O)=O` (stereo not given), the inhibition was 3.1% (inactive) and the cell count came to 643.
For the compound `O=C(Nc1sc2c(c1C(=O)NCc1ccco1)CCCC2)c1ccc2c(c1)OCO2`, the inhibition was -10.1% (inactive) and the cell count is 563.
`CCOC(=O)c1ccc(NS(=O)(=O)c2ccc3c(c2)CCCN3C(C)=O)cc1`: the cell count is 684 and the inhibition is 0.7% (inactive).
For the compound `CC12COC3(C(=O)Nc4ccc(Cl)cn4)CC1CCC32C` (stereo not given), the inhibition was -8% (inactive) and the cell count turned out to be 773.
`CC1CCC2C(C1)c1sc(=O)[nH]c1SC2(C)C` (stereo not given): the cell count came to 815 and the inhibition was -7.3% (inactive).
Turning to `Brc1ccc(-c2csc(/N=C/N3CCOCC3)n2)cc1`, the cell count was 531 and the inhibition was -3.6% (inactive).
`Cc1nnc(SCc2cn3ccsc3n2)n(N)c1=O`: the inhibition is -10.7% (inactive) and the cell count worked out at 858.
In the case of `CCOc1ccc(-c2nnc(N)s2)cc1`, the inhibition is -3.8% (inactive) and the cell count came to 432.
For `C=CCn1c(=O)c(C(=O)Nc2ccccc2C(=O)OCC)c(O)c2ccccc21`, the cell count is 495 and the inhibition is -5.5% (inactive).
For `C=CCn1c(COc2ccccc2)nnc1SCC(=O)C(C)(C)C` the same measures were 733 and 0.9% (inactive).
As for `O=C(c1ccco1)N1CCN(C(=O)c2cc3c(s2)-c2ccccc2OC3)CC1`, the inhibition was -5% (inactive) and the cell count came out at 684.
Regarding `O=C(NCc1cccs1)C1CCCN(c2ncccn2)C1` (stereo not given), the cell count is 404 and the inhibition is -3% (inactive).
Regarding `Cc1cc(C)c2[nH]c(=O)c(C(c3nnnn3Cc3ccc4c(c3)OCO4)N3CCC(C)CC3)cc2c1` (stereo not given), the cell count turned out to be 716 and the inhibition is -1.6% (inactive).
`COc1cccc(-c2nc(CS(=O)(=O)CC(=O)Nc3cc(C)ccc3C)c(C)o2)c1`: the cell count stood at 718 and the inhibition is -4.6% (inactive).
For `Cc1ccc(C2=Nc3ccccc3NC(C)(c3ccc(C)o3)C2)o1` (stereo not given), the cell count worked out at 696 and the inhibition was 1.6% (inactive).
`CCOC(=O)c1ccc(N=c2sc(C(=O)OC)cc(=O)n2Cc2ccco2)cc1`: the inhibition is -8% (inactive) and the cell count is 514.
Consider `COc1ccc2c(c1)C(C)=CC(C)(C)N2C(=O)CSc1nnc(-c2ccc(C)cc2)o1`, for which the inhibition was 12.5% (inactive) and the cell count amounted to 362.
Turning to `CC(C)C1N=C2c3ccccc3N=C(SCc3cc(=O)n4ccccc4n3)N2C1=O` (stereo not given), the inhibition is -10.9% (inactive) and the cell count is 646.
`CCCCN(CCCC)CCn1cnc2c([nH]c3ccc(OC)cc32)c1=O`: the cell count is 569 and the inhibition is -7.1% (inactive).
The corresponding values for `CC1CC(=O)c2cnc(NCC3CCCO3)nc2C1` (stereo not given) are 613 and 13.9% (inactive).
Take `CCC(CO)Nc1ncnc2c1cnn2-c1ccc(Cl)cc1` (stereo not given): the inhibition is 10% (inactive) and the cell count came to 550.
With `CC(C)CCNC(=O)C(C)N(Cc1ccc(F)cc1)C(=O)c1ccc(CN2CCCCC2)o1` (stereo not given), the cell count worked out at 327 and the inhibition was -11.2% (inactive).
For `O=C(OC1CCOC1=O)c1ccc(S(=O)(=O)N2CCCCCC2)cc1` (stereo not given), the inhibition was 1.1% (inactive) and the cell count is 466.
For `COC(=O)C1C(=O)c2c([nH]c(C(=O)OCCOC(C)C)c2C)CC1C` (stereo not given), the cell count was 304 and the inhibition is -3.3% (inactive).
Consider `CC(=O)c1cc(-c2ccc(F)cc2)n(CCC(=O)Nc2cc(C)[nH]n2)c1C`, for which the inhibition was 0% (inactive) and the cell count turned out to be 360.
Regarding `CCCn1c(=O)c2ccccc2n2c(SCCOc3ccccc3F)nnc12`, the inhibition was -10.2% (inactive) and the cell count turned out to be 574.
For `O=C1c2ccccc2C(Nc2ccc(F)c(Cl)c2)N1Cc1ccco1` (stereo not given) the same measures were -11.6% (inactive) and 778.
For `COCCn1c(COc2ccc(Cl)cc2)nnc1SCC(N)=O` the same measures were 3.4% (inactive) and 424.
`CCOC(=O)N1CCN(S(=O)(=O)c2ccc(F)c(C(=O)Nc3cc(C)cc(C)c3)c2)CC1`: the inhibition is -19.7% (inactive) and the cell count is 578.

A short description of a further assay: inhibitors of mutant huntingtin aggregation, primary screen, imaging, exon1htt(103Q)mCFP cells, high-content imaging (AID 483).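 For nuclei count: percent of the per-plate median nuclei count of sample wells.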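 Note: compound exposure lasted 3 days before fixation.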 The conditions noted are these: exon1htt(103Q)mCFP cell line, aggregate imaging, at 2 µM; inhibition of aggregation: stronger effect = higher value; nuclei count: measured here: cell count, toxicity.
For `Cc1onc(-c2c(Cl)cccc2Cl)c1C(=O)N1CCc2ccccc21`, the nuclei count turned out to be 93.6% and the inhibition of aggregation is -0.7% (inactive).
As to `CN1CCN(C2=C(Cl)C(=O)N(c3cccc(Cl)c3)C2=O)CC1`, the inhibition of aggregation is 8.6% (inactive) and the nuclei count amounted to 91.3%.
Consider `COc1ccc(CCNC(=O)c2ccncc2)cc1OC`, for which the inhibition of aggregation is 10.4% (inactive) and the nuclei count came out at 95.7%.
With `O=c1c2cc(Cl)ccc2[nH]c(=S)n1Cc1ccco1`, the inhibition of aggregation is 13.5% (inactive) and the nuclei count was determined as 89.7%.
In the case of `Nc1nc(SCc2nc3scc(-c4cccs4)c3c(=O)[nH]2)n[nH]1`, the inhibition of aggregation was 10.7% (inactive) and the nuclei count came to 103%.
Turning to `Cn1c(=O)c2c([nH]c(=O)n2C)n(C)c1=O`, the inhibition of aggregation is 2.6% (inactive) and the nuclei count worked out at 104%.
On to `COc1ccccc1CN1CC(C(=O)NCc2cccnc2)CC1=O` (stereo not given), for which the inhibition of aggregation was 4.9% (inactive) and the nuclei count was determined as 91.5%.
On to `COc1ccc(-n2nnnc2SCC(=O)c2ccc(O)c(O)c2)cc1`, for which the nuclei count came out at 91.8% and the inhibition of aggregation was 20.5% (inactive).
As for `Cc1ccc2c(c1)N(CC(=O)Nc1ccc3c(c1)OCCO3)C(=O)CO2`, the inhibition of aggregation was -2.2% (inactive) and the nuclei count came to 84.3%.
Regarding `Cc1nc2ccc(N3C(=O)CCC3=O)cc2[nH]1`, the inhibition of aggregation is 9.2% (inactive) and the nuclei count worked out at 92.3%.
Regarding `CCOC(=O)c1oc2ccccc2c1NC(=O)c1cccc(OC)c1OC`, the inhibition of aggregation is -13% (inactive) and the nuclei count came to 104%.
Turning to `CCC(C)NC(=O)c1ccccc1NC(=O)C(C)N(c1ccccc1)S(C)(=O)=O` (stereo not given), the inhibition of aggregation is 5% (inactive) and the nuclei count was 108%.
As to `O=C(Nc1sc2c(c1C(=O)NCc1ccco1)CCCC2)c1ccc2c(c1)OCO2`, the inhibition of aggregation was 2.5% (inactive) and the nuclei count was found to be 103%.
Regarding `CCOC(=O)c1ccc(NS(=O)(=O)c2ccc3c(c2)CCCN3C(C)=O)cc1`, the nuclei count is 99% and the inhibition of aggregation is 9.2% (inactive).
Consider `CC12COC3(C(=O)Nc4ccc(Cl)cn4)CC1CCC32C` (stereo not given), for which the inhibition of aggregation is 16.9% (inactive) and the nuclei count worked out at 85.1%.
As for `CC1CCC2C(C1)c1sc(=O)[nH]c1SC2(C)C` (stereo not given), the inhibition of aggregation was 16.6% (inactive) and the nuclei count amounted to 98.3%.
Regarding `Brc1ccc(-c2csc(/N=C/N3CCOCC3)n2)cc1`, the nuclei count is 97.4% and the inhibition of aggregation is -0.1% (inactive).
For `Cc1nnc(SCc2cn3ccsc3n2)n(N)c1=O` the same measures were 105% and -21% (inactive).
As to `CCOc1ccc(-c2nnc(N)s2)cc1`, the nuclei count was 61.4% and the inhibition of aggregation is 29.9% (inactive).
For `C=CCn1c(=O)c(C(=O)Nc2ccccc2C(=O)OCC)c(O)c2ccccc21` the same measures were 120% and -15.6% (inactive).
Consider `C=CCn1c(COc2ccccc2)nnc1SCC(=O)C(C)(C)C`, for which the nuclei count came to 102% and the inhibition of aggregation is -8.3% (inactive).
For `O=C(c1ccco1)N1CCN(C(=O)c2cc3c(s2)-c2ccccc2OC3)CC1`, the nuclei count turned out to be 131% and the inhibition of aggregation is -23% (inactive).
Turning to `O=C(NCc1cccs1)C1CCCN(c2ncccn2)C1` (stereo not given), the nuclei count was found to be 96.8% and the inhibition of aggregation was 13.4% (inactive).
On to `Cc1cc(C)c2[nH]c(=O)c(C(c3nnnn3Cc3ccc4c(c3)OCO4)N3CCC(C)CC3)cc2c1` (stereo not given), for which the inhibition of aggregation is 2.1% (inactive) and the nuclei count turned out to be 98.1%.
Take `COc1cccc(-c2nc(CS(=O)(=O)CC(=O)Nc3cc(C)ccc3C)c(C)o2)c1`: the nuclei count was determined as 59.5% and the inhibition of aggregation is -2.5% (inactive).
`Cc1ccc(C2=Nc3ccccc3NC(C)(c3ccc(C)o3)C2)o1` (stereo not given): the inhibition of aggregation is -18.4% (inactive) and the nuclei count came out at 100%.
On to `CCOC(=O)c1ccc(N=c2sc(C(=O)OC)cc(=O)n2Cc2ccco2)cc1`, for which the inhibition of aggregation was -5.9% (inactive) and the nuclei count came out at 107%.
For `COc1ccc2c(c1)C(C)=CC(C)(C)N2C(=O)CSc1nnc(-c2ccc(C)cc2)o1`, the nuclei count came out at 106% and the inhibition of aggregation is 8.3% (inactive).
With `CC(C)C1N=C2c3ccccc3N=C(SCc3cc(=O)n4ccccc4n3)N2C1=O` (stereo not given), the nuclei count is 58.8% and the inhibition of aggregation is 4.4% (inactive).
Regarding `CCCCN(CCCC)CCn1cnc2c([nH]c3ccc(OC)cc32)c1=O`, the nuclei count was determined as 85.8% and the inhibition of aggregation is 0.2% (inactive).
`CC1CC(=O)c2cnc(NCC3CCCO3)nc2C1` (stereo not given): the nuclei count was determined as 106% and the inhibition of aggregation was -14% (inactive).
In the case of `CCC(CO)Nc1ncnc2c1cnn2-c1ccc(Cl)cc1` (stereo not given), the inhibition of aggregation was 7.5% (inactive) and the nuclei count amounted to 101%.
For `CC(C)CCNC(=O)C(C)N(Cc1ccc(F)cc1)C(=O)c1ccc(CN2CCCCC2)o1` (stereo not given), the nuclei count worked out at 75.3% and the inhibition of aggregation is 28.1% (active).
In the case of `O=C(OC1CCOC1=O)c1ccc(S(=O)(=O)N2CCCCCC2)cc1` (stereo not given), the inhibition of aggregation is -2.3% (inactive) and the nuclei count came to 92.8%.
For `COC(=O)C1C(=O)c2c([nH]c(C(=O)OCCOC(C)C)c2C)CC1C` (stereo not given) the same measures were -11.8% (inactive) and 112%.
For `CC(=O)c1cc(-c2ccc(F)cc2)n(CCC(=O)Nc2cc(C)[nH]n2)c1C` the same measures were -4.1% (inactive) and 102%.
With `CCCn1c(=O)c2ccccc2n2c(SCCOc3ccccc3F)nnc12`, the inhibition of aggregation is 4.4% (inactive) and the nuclei count is 85.2%.
For `O=C1c2ccccc2C(Nc2ccc(F)c(Cl)c2)N1Cc1ccco1` (stereo not given) the same measures were -4.9% (inactive) and 110%.
For `COCCn1c(COc2ccc(Cl)cc2)nnc1SCC(N)=O`, the nuclei count came to 93.8% and the inhibition of aggregation was 7.6% (inactive).
In the case of `CCOC(=O)N1CCN(S(=O)(=O)c2ccc(F)c(C(=O)Nc3cc(C)cc(C)c3)c2)CC1`, the nuclei count stood at 62.7% and the inhibition of aggregation is 16.1% (inactive).

These data come from PubChem BioAssay.
